Screens: PubChem, several laboratories
TIM10 inh: growth inhibitors of isogenic TIM10 control yeast, primary screen, counter-screen for tim10-1 yeast inhibitor project, luminescence, uHTS; S. cerevisiae TIM10 strain growth, BacTiter-Glo luminescence, 24 h; inhibition, % at 10 µM; 1.4% of 330,000 active; AID 463195, 2010;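 active = inhibition of 40% or more at the single tested concentration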;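 also: wild-type TIM10 isogenic control strain grown at permissive 25 °C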
tim23-1 inh: growth inhibitors of tim23-1 mutant yeast, primary screen, luminescence, uHTS; S. cerevisiae tim23-1 growth, BacTiter-Glo luminescence, 24 h; 1.3% of 330,000 active; inhibition, % at 20 µM;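 active = growth inhibition of the mutant yeast at or above 50%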;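 also: temperature-sensitive mutant grown at 25 °C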
NALP1 inh: NALP1 inflammasome inhibitors in reconstituted yeast, colorimetric, S. cerevisiae, triplicate retest; S. cerevisiae NALP1/ASC/caspase-1 growth, X-gal OD620, 72 h; inhibition, % at 10 µM; 0.61% of 280,000 active; AID 2071, 2009; in the data active = inhibition mostly above about 24%, no sharp cut-off; inactive = mostly below about 32%
SKKanGAS inh: S. pyogenes SKKanGAS growth inhibitors in kanamycin, primary screen, streptokinase expression inhibitor project, SKKanGAS strain, BacTiter-Glo luminescence; 6 h; inhibition, % at 7.5 µM; 1.3% of 300,000 active; AID 1662, 2009;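 active = mean replicate score, as percent of positive control median, at least 50; inconclusive = mean below 50 but one replicate at or above 50; inactive = mean and every replicate below 50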;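 also: strain carries kanamycin resistance gene driven by streptokinase promoter and grows in 40 µg/ml kanamycin; loss of luminescence reflects streptokinase promoter inhibition or plain growth inhibition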
PfHsp90 set2: growth inhibition of PfHsp90-expressing yeast, primary screen, antimalarial PfHsp90 inhibitor project, S. cerevisiae, BacTiter-Glo luminescence, single point, set 2 | AID 504621, 2011 | BacTiter-Glo ATP, 48 h; yeast lacking PDR1 and PDR3 efflux regulators | 0.32% of 310,000 active | inhibition, % at 9.4 µM;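 active = every replicate shows inhibition above about 80%, whatever the replicate mean, limit read from the data; inconclusive = mean inhibition reaches the set limit but some replicate falls short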
tim10-1 inh: growth inhibitors of tim10-1 mutant yeast, primary screen, luminescence, uHTS | S. cerevisiae tim10-1 ts strain growth, BacTiter-Glo, 24 h | inhibition, % at 20 µM | 2.2% of 330,000 active | AID 463190, 2010;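 active = inhibition of at least 40%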;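 also: mutant grown at 25 °C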
tim10-1 conf: growth inhibitors of tim10-1 mutant yeast, confirmation, single concentration, luminescence, S. cerevisiae | shares compounds with tim10-1 inh | S. cerevisiae tim10-1 ts strain growth, BacTiter-Glo, 24 h | inhibition, % at 20 µM | 56% of 7,400 active;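 active = inhibition of yeast growth at or above a set limit in either of two repeat tests at 20 µM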;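 also: tim10-1 mutant grown at permissive 25 °C to find synthetic lethal compounds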
A number is an active result; - = inactive; ? = inconclusive; . = not tested or not shown. In the library only some 4.8% were active in any assay of this set; here they are far more common.

SMILES | TIM10 inh | tim23-1 inh | NALP1 inh | SKKanGAS inh | PfHsp90 set2 | tim10-1 inh | tim10-1 conf
CCOC(=O)[C@H](CCc1ccccc1)N[C@@H](C)C(=O)N1C(C(=O)O)C[C@@H]2CCC[C@@H]21 (stereo not given in full) | - | - | . | . | - | - | .
CC(C)C[C@H]1CN=C(Nc2ccccc2)N1CC1CCCC1 | - | - | - | - | - | - | .
S=c1[nH]nc(CSCc2ccccc2Cl)n1-c1ccccc1 | - | - | - | - | - | 46 | 37
O=C(NCCc1csc(-c2ccc(Cl)cc2)n1)c1ccco1 | - | - | - | - | - | 43 | -
CCN1C(=O)[C@H]2[C@@H](c3ccc(SC4CCCCC4)c(OC)c3)N3CCCC[C@@]3(C(=O)OC)[C@H]2C1=O | - | - | . | - | - | - | .
C/C(=N\Nc1cccc(C(F)(F)F)c1)c1ccc(O)cc1 | - | - | - | - | - | 45.2 | -
CCCCC[n+]1cccc2c3ccccc3ccc21 | - | - | - | - | - | - | .
COc1ccccc1N1CCN(CC(O)c2c(C)[nH]c3ccccc23)CC1 (stereo not given) | - | - | - | - | - | - | .
C=C(C)CN(CC)C(=O)CSc1ccc(S(=O)(=O)N2CCN(Cc3ccccc3)CC2)cn1 | - | - | . | . | - | - | .
OCCCNc1nc(-c2ccccc2)c2cc(Br)ccc2n1 | - | - | - | - | - | 48 | 36
O=C(c1ccco1)N1CCCN(Cc2cn[nH]c2-c2ccc(-c3ccccc3)cc2)CC1 | - | - | - | - | - | - | .
O=C(Oc1c(Br)cc(C(=S)N2CCOCC2)cc1Br)c1ccc(Cl)cc1 | - | - | - | - | - | - | .
O=C(Nc1nnc(-c2cccs2)o1)c1ccco1 | - | - | - | - | - | - | .
CC(C)C(c1nnnn1C1CCCCC1)N1CCCc2ccccc21 (stereo not given) | - | - | - | - | - | 44 | -
Cc1cccc(NC(=S)N2CCCCCC2)c1C | - | - | - | . | - | - | .
COc1ccc(-c2cc(C(F)(F)F)nc(N3CCN(Cc4ccccc4)CC3)n2)cc1OC | - | - | - | - | - | 45.7 | -
CC(C)C(c1nnnn1C1CCCC1)N1CCCc2ccccc21 (stereo not given) | - | - | - | - | . | 41 | 37
CCOC(=O)C(c1ccccc1)C(Nc1ccc(F)cc1)c1ccccn1 (stereo not given) | - | - | - | - | - | - | .
Cc1ccccc1NC(=O)NCCCN1CCN(C)CC1 | - | - | - | - | - | - | .
Cc1ccc(Nc2nc(N)nc(CN3CCN(c4ccccc4)CC3)n2)cc1Cl | - | - | - | 87 | - | 45 | -
Cc1sc(N/N=C/c2ccco2)nc1-c1ccccc1 | - | - | - | - | - | 43 | -
CC(=O)CSc1ncnc2c1oc1ccccc12 | - | - | - | - | - | - | .
CCCCN(C(=O)C1=COCCO1)c1c(N)n(Cc2ccccc2)c(=O)[nH]c1=O | - | - | . | - | - | 43 | -
Cc1ccc(N(C)C(=O)c2cc(S(=O)(=O)N3CCCCC3)c[nH]2)cc1 | - | - | - | - | - | - | .
Cc1nn(Cc2ccc([N+](=O)[O-])cc2)c(=O)n1N(C)c1ncc(C(F)(F)F)cc1Cl | - | - | - | - | - | 42.7 | 26.9
SMILES | TIM10 inh | tim23-1 inh | NALP1 inh | SKKanGAS inh | PfHsp90 set2 | tim10-1 inh | tim10-1 conf
CCc1ccc(-c2ccc3nnc(SC)n3n2)cc1 | - | - | - | - | - | 56 | -
C/C=C(/C(=C/C)c1ccc(O)cc1)c1ccc(O)cc1 | - | - | - | - | - | 44 | 43
CCc1ccc(-n2c(=O)c3ccccc3n3c(=S)[nH]nc23)cc1 | - | - | - | - | - | - | .
COc1ccc(-c2ccnc3nc(Sc4ncc(C(F)(F)F)cc4Cl)nn23)cc1 | - | - | - | - | - | 51 | -
COC(=O)CCSc1nc(N2CCOCC2)c2c(c1C#N)CC(C)(C)OC2 | - | - | - | - | - | - | .
S=c1nc(Cc2ccccc2)[nH]c2ccccc12 | - | - | - | - | - | 43 | -
O=C(NC(=S)Nc1ccccc1Br)C1CC1 | - | - | - | - | - | - | .
COc1cc2c(cc1OC)CN(CCC(=O)c1ccc(Br)cc1)CC2 | - | - | - | - | . | 50 | 33
Brc1ccc(-c2cn3c(n2)CCc2ccc4cccnc4c2-3)cc1 | - | - | - | 75.9 | - | 46.5 | 31.6
CNC(=O)c1nnsc1S(=O)(=O)c1ccc(Cl)cc1 | - | - | 90 | - | - | 58 | 47
CN1/C(=C\C(=O)c2ccco2)c2ccccc2CC1(C)C | - | - | - | - | - | 47 | -
Clc1ccccc1-c1nn2c(-c3ccccn3)nnc2s1 | - | - | - | - | . | 40 | 40
CCn1nnnc1SCC(=O)NCc1ccc2c(c1)OCO2 | - | - | - | - | - | - | .
c1ccc(-c2nnn(C34CC5CC(CC(C5)C3)C4)n2)cc1 | - | - | - | - | - | 47 | -
CCOC(=O)N1C(=O)[C@@](c2ccc(Cl)cc2)(C(C)C)N1C(=O)OCC | - | - | - | - | - | 44 | 45
Cc1ccnc(NC(=O)C23CC4CC(CC(C4)C2)C3)c1 | - | - | - | - | - | 49 | 34
CN(Cc1ccc(Cl)cc1)C(=O)CCl | - | - | - | - | - | - | .
Cc1cn([C@H]2C[C@H](O)[C@@H](CCC(=O)NCc3ccccc3)O2)c(=O)[nH]c1=O | . | . | . | . | - | . | .
Oc1cccc(Oc2ncc(C(F)(F)F)cc2Cl)c1 | - | - | - | - | - | 48.7 | 40.5
Cc1nn(Cc2ccc([N+](=O)[O-])cc2)c(=O)n1-c1ccccc1Cl | - | - | - | - | - | - | .
Cc1ccc(C)c2c1cc(C)c1nnc(SCC(=O)c3cccs3)n12 | - | - | - | - | - | - | .
COc1cc(C(=O)Nc2ccc3nc(N4CCOCC4)sc3c2)cc(OC)c1OC | - | - | . | . | - | 41.2 | -
COc1ccc(C2=NN(C(=O)CCC(=O)O)C(c3ccc(OC)c(OC)c3)C2)cc1 (stereo not given) | - | - | - | - | - | - | .
O=[N+]([O-])c1ccc(N=Nc2ccc(O)cc2O)cc1 | - | - | - | ? | - | 59 | 44
O=C(Cn1cc(SCc2cccc(Cl)c2)c2ccccc21)N1CCOCC1 | - | - | - | - | - | - | .
